# Compounds with a hit are over-represented: about 12% of the library has one in this group of screens.
# CHX counter-1: counter-screen for Shiga toxin inhibitors: cycloheximide protein synthesis inhibition. cell reporter, cycloheximide protein synthesis inhibition counterscreen. AID 2314. max response, %. hit rate 12% among 300,000; in the data active = max response mostly above about 13%, no sharp cut-off; inactive = mostly below about 14%; note: read at 38.3 µM for the half of the compounds with a filed dose; 0% is about no effect
# Sm TGR inh: blocks Schistosoma mansoni thioredoxin glutathione reductase | Q962Y6 | purified TGR, DTNB reduction, TNB absorbance 405 nm | Potency, µM (highest dose often 114 µM), for inactives: at the top dose activity change, negative = inhibition, usual class: inhibitors | hit rate 3% among 360,000 | AID 485364; active = well fitted inhibition curve with a large enough effect; inconclusive = small, poorly fitted or top-dose-only effect; inactive = no such curve, though single readings can be large or run the other way; note: potency is the fitted concentration of half-maximal effect; % is set by controls: 0 for no effect and ±100 for the full control effect; nearly all actives have a fitted effect of over 60% in size
#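 First, TGR (20 nM dispensed) and NADPH were mixed with compound. Second, a 15 min room-temperature incubation followed. Third, further NADPH and then DTNB were added to start the reaction. Finally, TNB absorbance was monitored kinetically.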
# Shiga inhibitor: Shiga toxin inhibition; Vero cells, Shiga toxin protein synthesis inhibition reporter; inhibition, % at 38.7 µM; hit rate 9.2% among 290,000; in the data active = inhibition mostly above about 28%, no sharp cut-off; inactive = mostly below about 43%; note: 0% is about no effect
# FMDV antiviral: antivirals against foot and mouth disease virus; hit rate 1.2% among 410,000; FMDV antiviral cell-based qHTS; Potency, µM (series often up to 57.9 µM), for the others: at the top dose activity change, negative = inhibition, hits mostly inhibitors; AID 1159524; calls by dose curve; tested in HEK293T cells; note: read-out not given here; potency is the fitted concentration of half-maximal effect; % is set by controls: 0 for no effect and ±100 for the full control effect; nearly all actives have a fitted effect of over 45% in size
# CHX counter-2: counter-screen for Shiga toxin inhibitors: cycloheximide protein synthesis block; shares compounds with Shiga inhibitor; Cycloheximide counterscreen, protein synthesis reporter, Shiga toxin assay; Potency, µM (series often up to 38.3 µM), for inactives: at the top dose activity (activation), usual class: activators; hit rate 3% among 510; AID 2318; calls by dose curve; note: potency is the fitted concentration of half-maximal effect; 0% is about no effect
# * hit, by the source's call; i = inactive; ? = inconclusive; . = not tested or not shown; ! = a repeat was not active.
SMILES,CHX counter-1,Sm TGR inh,Shiga inhibitor,FMDV antiviral,CHX counter-2
Cc1ccc(C2(O)CN(c3ccccc3C)C3=[N+]2CCS3)cc1 (centres undefined),-3,1%,48*,-22%,-1%
COc1ccc(-c2noc(-c3ccc(NC4CCCC4)c([N+](=O)[O-])c3)n2)cc1,.,3%,.,3%,.
Cn1c(=O)c2ncn(CC(=O)NCCOc3ccccc3)c2n(C)c1=O,5,6%,27*,-16%,0%
O=C(NNC(=O)c1nc(Cl)ccc1Cl)c1ccc(F)cc1,-2,5%,24*,-11%,0%
Cc1ccc(S(=O)c2snnc2C)cc1 (centres undefined),-2,-34%,-6,-3%,.
O=C(Nc1nnc(S(=O)(=O)N2CCc3ccccc32)s1)c1cccc(Cl)c1,.,-9%,.,?,.
CCCOP(=O)(OCCC)c1nc(-c2ccccc2)oc1NCc1ccccc1,4,-2%,20*,-2%,1%
CCCCc1nn2c(=O)cc(COC(=O)c3ccc(NC(=O)C4CCCCC4)cc3)nc2s1,.,0%,.,?,.
COc1c(C)cc(S(=O)(=O)Nc2cccc(-c3ccc(N4CCOCC4)nn3)c2)c(C)c1C,.,4%,.,26%,.
CC(=O)c1cccc(N2C(=O)C3C4CCC(C4=C(C)C)C3C2=O)c1 (centres undefined),1,-6%,25*,-16%,-3%
O=C(C(Sc1ccccc1)c1ccccc1)N1CCOCC1 (centres undefined),-1,8%,46*,-12%,-4%
COc1ccc(C(=O)CC(=O)C(=O)Nc2ccc(C)cc2Cl)cc1,9,?,22*,-17%,-2%
COc1ccc(C2Nc3ccccc3C(=O)N2c2ccccc2)cc1COc1ccccn1 (centres undefined),8,?,15,.,.
O=C(Nc1nnc(Cc2ccccc2)s1)c1cccnc1,-2,0%,59*,19%,-1%
COc1ccc(S(=O)(=O)Nc2c(C(=O)O)[nH]c3ccccc23)cc1OC,16,3%,30*,28%,5%
COc1cc2c(cc1OC)C1O[C@](c3ccsc3)(C2)OC2=C1C(=O)OC1(CCCCC1)C2,-1,?,i,.,.
CC(NC(=O)/C(C#N)=C/c1ccco1)c1ccccc1 (centres undefined),7,0%,-2,-6%,.
CCOC(=O)c1[nH]c2ccc(OC)cc2c1NC(=O)C(C)N1CCC2(CC1)OCCO2 (centres undefined),5,-1%,49*,.,-1%
CCn1c(P(C)(=O)O)nc2cc(NC(=O)c3ccccc3F)ccc21,7,7%,32*,10%,-1%
O=c1[nH]c(Cc2cccs2)nc2ccccc12,10,5%,9,-3%,.
COc1ccc(-c2nnc3n2N=C(c2ccccc2OC)CS3)cc1,6,.,8,.,.
COc1cccc(CNC(=O)COCc2cc(-c3ccc4c(c3)OCO4)on2)c1,.,0%,.,3%,.
COc1ccc(NC2=CC(c3ccccc3)N(c3ccc(OC)cc3)C2=O)cc1 (centres undefined),5,-35%,65*,-4%,-2%
CC(C)c1ccc(NC(=O)c2cc3c(=O)oc4ccccc4c3s2)cc1,.,-2%,.,8%,.
CCCCNc1ncnc2c1cnn2Cc1ccc(Cl)cc1,2,-9%,-10,-5%,.
SMILES,CHX counter-1,Sm TGR inh,Shiga inhibitor,FMDV antiviral,CHX counter-2
CCCn1c(SCC(=O)Nc2nc(C)c(C(=O)OC)s2)nnc1C(C)C,-5,-24%,15,-16%,.
COc1nc(-c2ccccc2)ccc1-c1noc(-c2cccs2)n1,.,.,.,66%,.
CC1Cc2ccccc2N1C(=O)COC(=O)c1ccco1 (centres undefined),.,.,.,-13%,.
CCCCN(C)S(=O)(=O)c1ccc(NC2=NS(=O)(=O)c3ccccc32)cc1,.,9%,.,9%,.
O=[N+]([O-])c1ccc(N2CCN(Cc3ccccc3)CC2)s1,-3,-17%,-12,-17%,.
O=C1C(C=NCCCn2ccnc2)=C(O)c2ccccc21,.,.,.,40%,.
O=C(NCc1ccc(Cl)cc1)C1CCCN(c2nc3ccccc3n3cccc23)C1 (centres undefined),.,12%,.,-16%,.
OC1C[N+]2(CCCCC2)C1,-2,-4%,30*,11%,-2%
Cn1ccnc1C(=O)c1ccc(N)cc1,-3,7%,4,14%,.
CCn1c(SCC(=O)NCc2ccco2)nc2c1c(=O)n(C)c(=O)n2C,-2,-15%,68*,-2%,-1%
Cc1cccn2cc(-c3cccc(S(=O)(=O)N4CC(C)OC(C)C4)c3)nc12 (centres undefined),-1,-1%,28*,4%,-1%
Cc1ccc(O)c([C@H](CCN(C(C)C)C(C)C)c2ccccc2)c1,-1,8%,48*!,-14%,-2%
Cc1cccc(NC(=S)NCc2ccccn2)c1,28,11%,42,55%,.
Cc1cc(C)n(-c2nc3c(c(=O)[nH]c(=O)n3C)n2Cc2cccc(Br)c2)n1,4,2%,84*,-13%,-3%
Cc1ccc(N2CC(C(=O)Nc3ccc(Br)cc3)CC2=O)cc1 (centres undefined),.,6%,.,3%,.
O=C(/C=C/Nc1ccc(F)cc1F)c1ccco1,10,-5%,49*,-83%,0.25µM*
COCCNC(=O)CSc1nc(-c2ccc(F)cc2)[nH]c1-c1ccc(Cl)cc1,.,7%,.,-15%,.
CN1CCS/C1=C/C=C1\SC(=S)N(CC(=O)O)C1=O,1,-25%,13,-4%,.
CCOC(=O)c1c(C)[nH]c(CCC(=O)Nc2cc(Cl)ccc2OC)c1C,.,-16%,.,-25%,.
COc1ccc(C)cc1N1C(=N)/C(=C2/Nc3ccccc3S2)C(c2ccccc2)C1=O (centres undefined),-1,-16%,21*,25µM*,-2%
COc1ccc(C2=CC(c3ccc(C)cc3)n3nnnc3N2)cc1 (centres undefined),-2,-13%,69*,-20%,4%
O=C(Nc1ccc(/C=C/c2nc3ccccc3o2)cc1)c1ccc(F)cc1,9,0%,37*,27%,2.2µM*
CCNc1c(NC(=O)c2cccs2)c(=O)oc2ccccc12,2,0%,30*,0%,1%
COc1cc2c(c(OC)c1OC)-c1c(cc(OC)c(OC)c1OC)CC(C)C(C)C2 (centres undefined),8,.,32*,.,2%
COc1cc(-n2nnnc2SC)c(OC)cc1Cl,10,.,47*,2%,-1%
CC(=O)/C(C#N)=C1\NC(=O)C(Cc2ccc(C)c(C)c2)S1 (centres undefined),11,0%,34*,9%,2%
CCN1CCN(Cc2nnc(-c3ccc(C)cc3)o2)CC1,5,-10%,43*,10%,-1%
Cc1ccc(C(=O)Nc2ccc3c(c2)N(C)C(=O)c2ccccc2S3)cc1F,.,7%,.,?,.
Cc1ccc(-c2nc(CS(=O)(=O)CC(=O)Nc3ccc(Br)cc3F)c(C)o2)cc1,.,-29%,.,-6%,.
Cn1ncc(Cl)c1C(=O)Nc1ccc(Cl)cn1,15,4%,45*,19%,?
